An excerpt weighted towards active compounds, which were near 1.7% of everything screened.
Hck Nef HTS: inhibitors of Nef-activated human Hck kinase, primary screen, biochemical, Z-Lyte FRET, 384-well, Hck-YEEI; 220,000 tested, 0.68% active; AID 463187, 2010; inhibition, % at 20 µM; Tyrosine-protein kinase HCK (Homo sapiens), P08631; Recombinant Hck-YEEI plus Nef, Z-Lyte FRET kinase assay;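 active means Hck-Nef kinase inhibition above about 50%, limit read from the data; inactive means inhibition below that limit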;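 further: 0% = DMSO with Hck plus Nef and 100% = Hck alone without Nef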
Target sequence (P08631 whole entry, looked up): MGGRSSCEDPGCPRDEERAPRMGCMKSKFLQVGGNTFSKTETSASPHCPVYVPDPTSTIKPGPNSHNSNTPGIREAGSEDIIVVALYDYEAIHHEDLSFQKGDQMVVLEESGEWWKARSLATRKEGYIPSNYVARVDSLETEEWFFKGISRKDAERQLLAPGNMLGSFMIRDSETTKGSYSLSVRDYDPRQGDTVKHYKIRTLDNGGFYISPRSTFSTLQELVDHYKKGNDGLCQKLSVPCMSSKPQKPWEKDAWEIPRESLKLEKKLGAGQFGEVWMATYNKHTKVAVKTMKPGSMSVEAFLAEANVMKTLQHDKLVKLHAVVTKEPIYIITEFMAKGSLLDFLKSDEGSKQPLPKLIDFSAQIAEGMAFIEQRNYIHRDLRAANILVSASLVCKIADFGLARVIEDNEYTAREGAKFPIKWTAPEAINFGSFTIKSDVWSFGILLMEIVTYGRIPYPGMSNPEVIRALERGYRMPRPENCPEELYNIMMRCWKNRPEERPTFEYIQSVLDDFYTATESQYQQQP
PREPL inh: PREPL enzyme inhibitors, primary screen, biochemical, fluorescence polarization. Prolyl endopeptidase-like (Homo sapiens), Q4J6C6. recombinant PREPL, fluorescence polarization activity-based probe. inhibition, % at 5.96 µM. 320,000 tested, 0.68% active. AID 2751, 2010; in the data active means inhibition above about 43%;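 further: 0% = enzyme with DMSO and 100% = wells lacking enzyme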
Rin1-Abl PPI inh: inhibitors of Rin1-Abl protein binding, primary screen, biochemical, TR-FRET; Tyrosine-protein kinase ABL1 (Homo sapiens) + Ras and Rab interactor 1 (Homo sapiens), …; inhibition, % at 7.35 µM; 360,000 tested, 0.4% active; in the data active means inhibition above about 5%, passing the limit was not always enough
LYPLA1 inh: LYPLA1 inhibitors, primary screen, counter-screen for PME1 inhibitor project, biochemical, fluorescence polarization, FP-Rh probe ABPP. recombinant LYPLA1. inhibition, % at 5.9 µM. 320,000 tested, 0.16% active. AID 2174, 2009;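 active means inhibition above the mean of all tested compounds plus 3 SD, set per campaign, cut at about 14% in these data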;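 further: inhibitors block serine hydrolase probe labeling of LYPLA1 so polarization falls; 0% = enzyme with DMSO and 100% = wells lacking LYPLA1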
LYPLA2 inh: LYPLA2 inhibitors, primary screen, counter-screen for PME1 inhibitor project, biochemical, fluorescence polarization, FP-Rh probe ABPP; 320,000 tested, 0.38% active; inhibition, % at 5.9 µM; recombinant LYPLA2;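 active means inhibition above the screen-wide mean plus 3 SD, limit set per campaign, cut at about 26% in these data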;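 further: 0% = LYPLA2 with DMSO and 100% = wells lacking LYPLA2 enzyme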
p97 inhibitor: inhibitors of human p97 ATPase, primary screen, biochemical | 220,000 tested, 0.42% active | Transitional endoplasmic reticulum ATPase (Homo sapiens), P55072 | recombinant p97 ATPase, Kinase-Glo ATP luminescence, 3 h | inhibition, % at 8 µM; in the data active means inhibition above about 15%;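 further: 0% = DMSO vehicle and 100% = wells lacking enzyme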
Hck-Nef confirm: retest of Hck:Nef kinase inhibitor hits, confirmation, biochemical, Z-Lyte FRET, 384-well, p-Tyr peptide counterscreen | shares compounds with Hck Nef HTS | Recombinant Hck-YEEI:Nef, Z-Lyte FRET kinase assay | 1,300 tested, 28% active | AID 463188, 2010 | calls only at 10 µM;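 active means average inhibition of at least 50%, with Z-scores no higher than 3 in both the phospho-tyrosine peptide and fluorescence counterscreens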
Active calls of the source: *; i = inactive; x = no result shown; + = active, no number.

SMILES | Hck Nef HTS | PREPL inh | Rin1-Abl PPI inh | LYPLA1 inh | LYPLA2 inh | p97 inhibitor | Hck-Nef confirm
Cc1ccc(C(=O)N2CCN(c3ccc(NC(=O)c4cccnc4)cc3)CC2)cc1 | 0 | 12 | 3 | 0 | 17 | 0 | x
Cc1ccc(-c2nc(N/N=C/c3ccccc3[N+](=O)[O-])c3ccccc3n2)cc1 | 56* | 12 | 3 | 3 | -2 | 2 | i
FC(F)(F)c1ccc(-n2cnc3ccccc32)nc1 | x | -63 | 1 | 0 | 6 | x | x
CCC(Sc1nc2ccccc2c2nc3ccccc3n12)C(=O)NCc1ccco1 (stereo not given) | 70* | -16 | x | 0 | -1 | 1 | +
Cc1nc2ccccc2c(=O)n1NC(=O)c1c(F)cccc1F | x | 24 | 3 | 3 | 10 | x | x
CN(C(=O)COC(=O)c1ccc(Br)c([N+](=O)[O-])c1)c1c(N)n(Cc2ccccc2)c(=O)[nH]c1=O | x | 22 | -2 | 5 | 8 | x | x
CCN1C(=O)CC(N2CCN(c3ccc(C(=O)c4ccncc4)cc3)CC2)C1=O (stereo not given) | 1 | -3 | -4 | -2 | 2 | 3 | x
CCOC(=O)c1ccc(-n2[nH]c(-c3ccccc3)cc2=O)cc1 | 6 | 8 | -2 | 4 | 9 | 2 | x
COC(=O)c1ccc(COc2ccccc2/C=N/NC(=O)c2cccnc2)cc1 | 24 | 10 | -2 | -2 | 36* | 8 | x
Cc1ccc(/C=C2\SC(=S)N(/N=C/c3cc([N+](=O)[O-])ccc3O)C2=O)o1 | 142* | 17 | -1 | -4 | 2 | 21* | +
CCN(CC)c1ccc(-c2nnc(SCC(=O)Nc3ccccc3C#N)n2-c2ccccc2)cc1 | 66* | 17 | 2 | 0 | 13 | 0 | +
CC(=O)Nc1sc(N/N=C/c2ccc(O)cc2)nc1-c1ccc(C)cc1 | 69* | 15 | -5 | -5 | 2 | 10 | i
C=CCn1c(C)cc(C(=O)Cn2ncc(Cl)c(Cl)c2=O)c1C | 53* | 13 | 0 | -5 | 13 | 6 | i
O=C(Nc1cccc(-c2nc3ccccc3[nH]2)c1)c1cccc(NC(=O)c2ccco2)c1 | 74* | -4 | 0 | -53 | -84 | -3 | +
NS(=O)(=O)c1ccc(N2N=C(c3ccc(Br)cc3)CC2c2ccc(F)cc2)cc1 (stereo not given) | 117* | 26 | 1 | -1 | -2 | 2 | i
O=C(CC1C[C@H](C(=O)N2CCOCC2)[C@@]2(CCC3CCCC3)c3[nH]c4ccccc4c3CCN2C1=O)NCCc1ccccn1 (stereo not given in full) | x | 15 | -1 | x | x | x | x
COc1cccc(CN(C)C(=O)c2ccc(COc3ccc(Cl)cc3)cc2)c1OC | x | 22 | 1 | 3 | 21 | x | x
O=C(COC(=O)c1cc(S(=O)(=O)N2CCOCC2)ccc1Cl)Nc1ccccc1Cl | x | x | 3 | x | x | x | x
CCOC(=O)c1cc(-c2ccc(/C=C3/C(=O)NC(=O)C(C#N)=C3C)o2)ccc1Cl | 81* | 4 | -1 | -3 | -2 | 5 | +
S=C(NCc1ccccc1)N1CCN(Cc2ccc3c(c2)OCO3)CC1 | 10 | -12 | 2 | -4 | -7 | -7 | x
O=C(Nc1cccc(-c2nc3cccnc3s2)c1)C1c2ccccc2Oc2ccccc21 | 102* | x | -4 | x | x | 4 | +
COC(=O)Cc1c(C)c2ccc(OC(=O)c3ccccc3)cc2oc1=O | 56* | 17 | 1 | 0 | 3 | -3 | x
CCOC(=O)c1cnc(-n2cc(C)cn2)nc1NCc1ccc2c(c1)OCO2 | 12 | 58* | 1 | 0 | 0 | -4 | x
COc1cc(C(C)=O)ccc1OCC(=O)NCCCn1nc(C)cc1C | x | 4 | 3 | x | x | x | x
O=c1cc(-c2ccccc2)nc2nc(-c3ccco3)[nH]n12 | -3 | -1 | 0 | 0 | 2 | 0 | x
COc1ccccc1-n1cnnc1SCC(=O)NC1CCCC1 | x | 2 | 5 | 3 | -4 | x | x
CCCc1cc(=O)oc2cc(OCC(=O)NCC3CCC(C(=O)O)CC3)ccc12 (stereo not given) | x | -1 | -2 | 4 | 10 | x | x
Cc1ccc(C(=O)N2CCCC(CCC(=O)N3CCN(c4ccccn4)CC3)C2)cn1 (stereo not given) | x | 5 | 1 | 4 | 12 | x | x

High-throughput results: PubChem BioAssay, several laboratories
